Measurements from PubChem BioAssay AID588453 (National Center for Advancing Translational Sciences (NCATS), 2011).
“And” between values parts separate entries of the source, which are not always exact repeats. Identical values can stand only once. Out of some 390,000 compounds screened, about 4,000 (1%) were called active. Where a call stands in place of a potency, no number is given. Inconclusive results (about 4%) are left out. The sample holds actives, similar compounds and a random draw of the others, so the mix is not that of the screen. Unmarked numbers belong to inactive results. The call rests on the fitted dose curve; in most records, active means well fitted inhibition curve with a large enough effect; inconclusive means small, poorly fitted or top-dose-only effect; inactive means no such curve, though single readings can be large or run the other way.

Target: Thioredoxin reductase 1, cytoplasmic (Rattus norvegicus) (UniProt O89049)
Test: qHTS Assay for Inhibitors of Mammalian Selenoprotein Thioredoxin Reductase 1 (TrxR1): qHTS; further: nearly all actives have a fitted effect of over 65% in size
Details: recombinant rTrxR1, NADPH fluorescence consumption, selenite substrate; series mostly up to 114 µM
Text: The selenoprotein thioredoxin reductase (TrxR; EC 1.8.1.9) is a FAD containing homodimeric pyridine nucleotide-disulfide oxidoreductase with many cellular roles. Together with NADPH and its prime substrate thioredoxin (Trx), the enzyme forms the core of the Trx system. The mammalian Trx system exerts a wide spectrum of functions including redox regulation, antioxidant defense, regulation of transcription factors as well as support of cell growth and replication. Many of these functions involve the reduction of Trx, which may subsequently reduce a number of different substrates including ribonucleotide reductase, peroxiredoxins or NFkB. Mammalian TrxR itself also has a broad substrate specificity, reducing both protein and non-protein substrates, including low molecular weight compounds such as dehydroascorbate, lipoic acid, ubiquinone, and juglone. In addition, several drugs in clinical use for anticancer treatment are indeed known to target TrxR1.
This BioAssay is a validation of an NADPH fluorescence-based, dual-purpose qHTS rTrxR1 assay designed to find potential inhibitors and substrates of rTrxR1. For this particular BioAssay, actives are potential inhibitors. See related BioAssay for substrate data deposition.
NIH Molecular Libraries Probe Production Network [MLPCN]
NIH Chemical Genomics Center [NCGC]
Assay Provider: Elias Arner, Karolinska Institute
Assay protocol: 2 uL of reagents (buffer in column 4 as negative control and 90 nM rTrxR1 in columns 1-3 and 5-48) were dispensed into Greiner black solid-bottom 1,536-well assay plates, followed by 1 uL of NADPH (400 uM final concentration) to each well. The plates were centrifuged at 1000 rpm for 15 seconds and subsequently incubated for 5 min at room temperature (~22 deg C) to allow for rTrxR1 reduction. Compounds (23 nL) were then transferred via Kalypsys pin tool equipped with 1536-pin array (10 nL slotted pins, V&P Scientific, San Diego, CA). In addition, a duplicate 2-fold serial dilution of the control compounds auranofin, a known gold-based TrxR1 inhibitor, and juglone (5-hydroxy-1,4-naphthoquinone), a natural TrxR1 substrate, were pin-transferred to columns 2 and 3, respectively. After incubation for 15 min at room temperature (~22 deg C), 1 uL of selenite (400 uM final concentration) were dispensed to each well. The plate was immediately transferred to a ViewLux high-throughput CCD imager (PerkinElmer), wherein kinetic measurements of NADPH fluorescence (Ex 340 nm, Em 450 nm) were acquired (8 minute kinetic read, see Table 1). Read 1 was utilized to assess the capacity of a compound to serve as an rTrxR1 substrate, i.e. a decrease in NADPH fluorescence compared to the no-compound background is an indication of a substrate behavior for that particular compound. For inhibitory activity of a compound, delta values, computed as the difference in fluorescence intensity between the first and last reads of an 8-minute time kinetic window, were used. All reagents were diluted in an assay buffer consisting of 50 mM Tris-HCl, pH 7.5, 2 mM EDTA, and 0.01% Tween-20.
Throughout the screen, reagent bottle and all liquid lines were made light-tight to minimize reagent degradation. All screening operations were performed on a fully integrated robotic system (Kalypsys, San Diego, CA) containing one RX-130 and two RX-90 anthropomorphic robotic arms (Staubli, Duncan, SC). Library plates were screened starting from the lowest and proceeding to the highest concentration, and a 'double-pinning' step of the highest concentration was required to access higher concentrations of compounds. Vehicle-only plates, with DMSO being pin-transferred to the columns 5-48, were inserted uniformly at the beginning and the end of each library in order to monitor and record any shifts in the background, which can be affected by reagent dispensers or loss in enzyme activity over time. […]
Potency means the concentration at half of the fitted maximal effect.

Chain of Thioredoxin reductase 1, cytoplasmic (Rattus norvegicus) (O89049 whole entry, looked up): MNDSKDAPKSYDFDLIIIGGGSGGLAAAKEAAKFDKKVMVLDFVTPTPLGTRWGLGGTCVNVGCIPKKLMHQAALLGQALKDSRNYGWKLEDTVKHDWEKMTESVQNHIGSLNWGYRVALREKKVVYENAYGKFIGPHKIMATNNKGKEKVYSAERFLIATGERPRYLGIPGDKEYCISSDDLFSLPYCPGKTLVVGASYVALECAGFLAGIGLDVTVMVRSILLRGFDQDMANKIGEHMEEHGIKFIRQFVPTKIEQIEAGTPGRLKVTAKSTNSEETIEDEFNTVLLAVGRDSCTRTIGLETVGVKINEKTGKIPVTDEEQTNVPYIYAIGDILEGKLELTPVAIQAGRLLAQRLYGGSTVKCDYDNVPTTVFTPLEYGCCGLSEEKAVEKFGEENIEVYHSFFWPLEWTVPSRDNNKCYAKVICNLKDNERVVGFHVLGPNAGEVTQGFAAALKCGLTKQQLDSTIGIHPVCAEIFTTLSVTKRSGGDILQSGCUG

Row | Structure (SMILES) | Potency | activity change, negative = inhibition
1 | CCCCCCN=C(CC)c1c(O)n(CCCC)c(=O)[nH]c1=O | inactive | –
2 | CCC1(C)CC(=O)NC1=O (centres undefined) | inactive | –
3 | O=C(Cn1c(=O)n(CC2CS2)c2ccccc21)N1CCCCC1 (centres undefined) | inactive | –
4 | CC1=CC(=Cc2sc3ccccc3[n+]2C)C=C(C)O1 | inactive | –
5 | CCC(=NCc1ccco1)c1c(O)n(Cc2ccccc2)c(=O)[nH]c1=O | 14.1 µM (active) | –
6 | COc1ccc2[nH]c3c(c2c1)CCN[C@H]3C | inactive | –
7 | CC(C)(C)c1ccc(CN2C(=O)CN=C(c3ccccc3)c3ccccc32)cc1 | inactive | –
8 | O=C1NC(=O)N(c2ccccc2)C(=O)/C1=C/c1ccc([N+](=O)[O-])s1 | 22.4 µM (active) | –
9 | CCN(CC)CCOC(=O)c1cc2cc(COC)ccc2o1 | inactive | –
10 | O=C1CC(=O)N(Cc2ccccc2)C(=O)N1CCCCCCN1C(=O)CC(=O)N(Cc2ccccc2)C1=O | 2.82 µM (active) | –
11 | Cc1cc(C=C2C(=O)NC(=O)NC2=O)c(C)n1-c1ccncc1 | inactive | –
12 | O=[N+]([O-])c1ccc(Cl)c(Cl)c1 | inactive | –
13 | O=C1N=c2ccccc2=C/C1=C\c1c(O)[nH]c(=S)[nH]c1=O | 17.8 µM (active) | –
14 | Cc1ccc(-n2c(C)cc(/C=C3\C(=O)NC(=O)N(C)C3=O)c2C)cc1C | inactive | –
15 | C[C@@H]1C[C@@H]2O[C@H]2/C=C\C=C\C(=O)Cc2c(Cl)c(O)cc(O)c2C(=O)O1 | 12.6 µM (active) | –
16 | C=CCN1CCC23c4c5ccc(O)c4O[C@H]2C(=O)CC[C@@]3(O)C1C5 (some centres undefined) | inactive | –
17 | CC(C)c1c(CN(C)C(C)Cc2ccccc2)n(C)n(-c2ccccc2)c1=O (centres undefined) | inactive | –
18 | COc1ccccc1N=Nc1c(O)[nH]c(=S)[nH]c1=O | inactive | –
19 | COc1ccc(OC)c(NC(=O)Cn2c(=O)oc3ccccc32)c1 | inactive | –
20 | Cc1ncsc1CCCl | inactive | –
21 | CCC(=O)c1ccc(OCC(=O)N2CCN(CC(=O)Nc3ccc(C)cc3)CC2)cc1 | inactive | –
22 | Cc1ccc2c(c1)=C/C(=C\c1c(O)[nH]c(=O)[nH]c1=O)C(=O)N=2 | 10 µM (active) | –
23 | CN(C)CCCN=Cc1c(O)n(Cc2ccco2)c(=O)[nH]c1=O | inactive | –
24 | CC(=O)c1ccc(OC(NC(=O)Cc2ccccc2)C(Cl)(Cl)Cl)cc1 (centres undefined) | 10 µM (active) | –
25 | CCOc1ccc(CN(CCCl)CCCl)cc1C(=O)OC | 15.8 µM (active) | –
26 | O=C(O)C1C2CCC(O2)C1C(=O)O (centres undefined) | inactive | –
27 | CCCCN1C2CCC1CC(OC(c1ccc(F)cc1)c1ccc(F)cc1)C2 (centres undefined) | inactive | –

Row | Structure (SMILES) | Potency | activity change, negative = inhibition
28 | CC1CCC(N(C)C2CCN(C)CC2)CC1 (centres undefined) | inactive | –
29 | ClCCN(CCCl)c1ccc(C=Nc2ccc(/C=C/c3ccnc4ccccc34)cc2)cc1 | inactive | –
30 | CCNc1nc2[nH]c(=O)c3c(c2s1)OC(N)=C(C#N)C3c1cccs1 (centres undefined) | inactive | –
31 | CCOC(=O)c1ncn2c1[C@@H]1CCCN1C(=O)c1cc(OC)ccc1-2 | inactive | –
32 | Cc1cccc(Cn2cccc(C(=O)Nc3ccc4c(c3)OCCO4)c2=O)c1 | inactive | –
33 | COc1ccc(NC(=O)N2CCC3(CC2)OCCO3)c(OC)c1 | inactive | –
34 | O=c1c2ccccc2nc(/C=C/c2ccc(F)cc2)n1-c1ccccc1O | inactive | –
35 | C=CCN(CC=C)C(=O)Nc1ccc(OCC)cc1 | inactive | –
36 | CC[C@H]1CC2CN3CCc4c([nH]c5ccccc45)C(C(=O)OC)(C2)C13 (some centres undefined) | inactive | –
37 | CC[C@H]1CN2CCc3cc(OC)c(OC)cc3[C@@H]2C[C@@H]1C[C@H]1NCCc2cc(OC)c(OC)cc21 | inactive | –
38 | CCC(C)n1c(O)c(/C=N/Nc2nc3c(c(=O)n(C)c(=O)n3C)n2C)c(=O)[nH]c1=S (centres undefined) | – | 12% [at 11.4 µM]
39 | N#Cc1c(Cl)c(Cl)c(Cl)c(C#N)c1Cl | 0.282 µM (active) | –
40 | CCOP(=O)(OCC)C(NC(=O)c1ccc(OC)cc1)C(Cl)(Cl)Cl (centres undefined) | inactive | –
41 | OCC#CC[N+]1(CC#Cc2ccccc2)CCCC1 | inactive | –
42 | O=C(O)C1CSC(c2cccnc2)N1 (centres undefined) | inactive | –
43 | Cc1ccnc(-n2c(C)cc(/C=C3\C(=O)NC(=S)N(C)C3=O)c2C)c1 | 35.5 µM (active) | –
44 | O=C(CN1CCCC1=O)NCCc1ccccc1 | inactive | –
45 | c1cncc(CNCCc2c[nH]c3ccccc23)c1 | inactive | –
46 | Cc1ccccc1NC(=O)COC(=O)c1cc(C)n(C2CC2)c1C | inactive | –
47 | C[N+]1(C)CCOC(O)(c2ccc(-c3ccc(C4(O)C[N+](C)(C)CCO4)cc3)cc2)C1 (centres undefined) | inactive | –
48 | COc1ccc(S(=O)(=O)NCc2ccc(C(=O)N3CCC4(CC3)OCCO4)cc2)cc1 | inactive | –
49 | CCOc1ccc(-c2cc(C)n3nc(C(=O)Nc4ccc(C)c(C)c4)cc3n2)cc1 | inactive | –
50 | COC(=O)C1=C(c2ccc(F)cc2OCc2ccccc2)C[C@@H]2CC[C@H]1N2C(=O)NCc1ccc(Cl)cc1 | inactive | –
51 | COC(=O)C1=C(c2cc3ccccc3s2)C[C@@H]2CC[C@H]1N2C(=O)NCCO | inactive | –
52 | O=C(O)/C=C/c1ccc2c(c1)OCO2 | inactive | –
53 | CCCCn1c(O)c(C(CC)=NCc2ccco2)c(=O)[nH]c1=O | inactive | –
54 | O=C(COC(=O)Cc1ccccc1)Nc1ccc(F)cc1 | inactive | –

Row | Structure (SMILES) | Potency | activity change, negative = inhibition
55 | COCc1cc(OC(=O)N(C)C)nc(-c2ccc(C)c(Cl)c2)n1 | inactive | –
56 | c1ccc(CCNC2CCCCCC2)cc1 | inactive | –
57 | COC1=C[C@@H]2[C@@H]3Cc4ccc(OC)c(O)c4[C@]2(CCN3C)CC1=O | inactive | –
58 | COc1ccc(-n2c(-c3ccccc3)nc3ccccc3c2=O)cc1 | inactive | –
59 | CC(=O)Cc1ccc(OC(C)C)cc1 | inactive | –
60 | C=CCN1C(=O)NC(=O)/C(=C/c2ccc(OCC(=O)Nc3ccc(C)cc3)cc2)C1=O | 20 µM (active) | –
61 | CC(=O)Nc1ccc(C(=O)C(Cc2ccccc2)N(C)C)cc1 (centres undefined) | inactive | –
62 | CC(=O)NBr | inactive | –
63 | CCOc1ccc(C2SCC(=O)Nc3c2c(C)nn3C2CCOC(C)(C)C2)cc1 (centres undefined) | inactive | –
64 | O=C1NC(=O)C(Cc2ccccc2)C(=O)N1 | – | -9.71% [at 2.29 µM]
65 | COc1ccc(-c2nc(CS(=O)CC(=O)N3CCC4(CC3)OCCO4)c(C)o2)cc1 (centres undefined) | 7.08 µM (active) | –
66 | COc1ccc(NC(=O)c2cn(CCC#N)nc2-c2ccc([N+](=O)[O-])cc2)cc1 | inactive | –
67 | Cc1ccc(Cn2c(C)c3cnn(CC(=O)N4CCC5(CC4)OCCO5)c(=O)c3c2C)cc1 | inactive | –
68 | COc1cc(Cl)ccc1Nc1ncc(C(=O)N2CCN(c3ccccc3OC)CC2)c2ccccc12 | inactive | –
69 | CO[C@H]1[C@@H](O)[C@@H](C)O[C@H](O[C@H]2[C@H](Oc3cccc4c(O)c5c(=O)oc6ccc(C)c7c(=O)oc(c34)c5c67)O[C@H](C)[C@H](O)[C@@H]2O)[C@@H]1O | inactive | –
70 | CC(=O)c1c(O)c(C)c(O)c(Cc2c(O)c3c(c(C(=O)/C=C/c4ccccc4)c2O)OC(C)(C)C=C3)c1O | 28.2 µM (active) and 11.2 µM (active) | –
71 | CCN1C(=O)C(=Cc2c(C)n(CC(=O)NCC3CCCO3)c3ccccc23)C(=O)N(CC)C1=S (centres undefined) | 11.2 µM (active) | –
72 | O=c1[nH]c(O)c(C=Nc2cc(F)cc(F)c2)c(=O)[nH]1 | inactive | –
73 | CN(C)CC1Oc2ccccc2OC1(O)c1ccccc1 (centres undefined) | 0.398 µM (active) | –
74 | Cn1cc(/C=C/c2nc3ccccc3c(=O)n2-c2ccccc2)c2ccccc21 | inactive | –
75 | O=c1c2ccccc2nc(/C=C/c2ccco2)n1-c1ccccc1O | 15.8 µM (active) | –
76 | COC(=O)C1=C(c2ccc(C(C)=O)cc2)C[C@@H]2CC[C@H]1N2C(=O)NCCNC(C)=O | inactive | –
77 | COCCNC(=O)CN1C2CCC1CC(O)(c1cccnc1)C2 (centres undefined) | inactive | –
78 | O=P1(Oc2ccccc2)CC(O)C(O)C(COCc2ccccc2)O1 (centres undefined) | inactive | –
79 | COc1cc([C@@H]2c3cc4c(cc3[C@H](OC(C)=O)[C@H]3COC(=O)[C@H]23)OCO4)cc(OC)c1OC | inactive | –
